Data taken from ChEMBL document CHEMBL3988442, “University of Dundee, Small-Polar-MMV Screening Library” (2021).
Out of some 48,000 compounds screened, about 13,000 (27%) showed an effect of 50% or more. Some of the results follow.

The molecules below were run on Wolbachia pipientis (assay: Anti-Wolbachia Cell-Based Screen). Conditions: 5 µM.
Assay type: functional
Parameters: scale not given: in the data most compounds retested in dose-response had high values

SMILES | Percent Effect [%]
CCN(CC)C(=O)[C@@H]1C[C@@H](NC(=O)c2cccc(N(C)C)c2)CN1C | -6.856
CS(=O)(=O)N1CC2(CCN(CC3CC3)C2)Cc2ccccc21 (stereo unspecified) | 119.1
Cc1cc(-c2cncnc2)ccc1OCC(N)=O | -32.33
Cc1ccc(N2CCCC(N(C)Cc3nnc(C4CC4)o3)C2)nn1 (stereo unspecified) | -13.84
CCC(=O)N1CCN(c2ccc(C(=O)OC)cc2)CC1C (stereo unspecified) | -6.169
O=C(CCN1CCC(c2cc3ccccc3[nH]2)CC1)N1CCOCC1 | -13.23
O=C(CCc1nc2cccnc2[nH]1)Nc1cccnc1 | 5.191
CSCCCN(CCN1CCOCC1)Cc1ccco1 | 114.6
CC(Oc1ccc(F)cc1F)C(=O)N1CCC2(CCCO2)CC1 (stereo unspecified) | -4.107
Cc1cc(CNS(=O)(=O)CCCC#N)ccc1N(C)C | 89.17
CS(=O)(=O)NC[C@@H]1OC[C@H]2CN(Cc3ccsc3)CC[C@H]21.O=C(O)C(F)(F)F | 83.99
COc1ccc(Br)cc1SCCC(N)=O | 101.3
CCCN1CCc2nc(SCc3ccc(F)cc3)[nH]c(=O)c2C1 | 101.4
CN(Cc1nnc(C2CC2)o1)C(c1ccc(F)cc1)c1cccnc1 (stereo unspecified) | 14.1
CN1CCN(C[C@H]2CC[C@@H](Cc3ccc(CN4CCCC4)cc3)O2)CC1 | -1.169
CC(=O)N1CCCC1c1cccc(C)c1C (stereo unspecified) | 2.963
CC(C)N(C)Cc1cnc2n1CCN(Cc1cccc(F)c1)C2.O=C(O)C(F)(F)F.O=C(O)C(F)(F)F | 118.2
Cc1cc2cc(C(=O)N3CCN(CCO)[C@@H]4CS(=O)(=O)C[C@@H]43)ccc2o1 | -0.6581

SMILES | Percent Effect [%]
COCCOc1ccc(NC(=O)N2CCCC2c2cccs2)cn1 (stereo unspecified) | -5.356
CCOC1CCN(C(=O)c2csc(S(N)(=O)=O)c2)CC1 | 18.04
CCO[C@@H]1CC[C@H]2[C@H]1OCCN2Cc1ccc(F)cc1 | 96.26
Cn1cc(Br)cc1C(=O)NC1(C#N)CC1 | -11.26
CC(C)(O)CCc1cccc(C(=O)NCc2nccs2)c1 | 1.829
Cc1ccc(Sc2ccc(N3CCC(C(=O)O)CC3)nn2)cc1 | 6.07
Cc1ccc(CCC(=O)N2CCCC(n3cncn3)C2)c(C)c1 (stereo unspecified) | -8.257
O=C(c1cccn2ccnc12)N1CCCN(c2cccnn2)CC1 | -3.729
Cc1cc(C)nc(N2CC[C@@]3(O)CCN(S(=O)(=O)N(C)C)C[C@H]3C2)n1 | -0.4533
CCc1noc(CNC2CCCN(Cc3noc(C4CC4)n3)C2)n1 (stereo unspecified) | 122.3
Cc1noc(C)c1CNc1ccc2nc(C3CC3)sc2c1 | -3.579
O=C(C1CC(=O)N(c2n[nH]c3cc(Br)ccc23)C1)N1CCSCC1 (stereo unspecified) | 118.9
CNc1nc(C2CCCN2)nc2c1CCN(S(=O)(=O)C1CCCCC1)C2.Cl (stereo unspecified) | 89.64
Cc1nsc(NC2CCN(c3ccccc3OC(F)F)C2=O)n1 (stereo unspecified) | -11.3
COc1ccc(-c2nc3c([nH]2)CCNC3)c(OC)c1OC | -10.21
COc1cccc2c1N(S(=O)(=O)c1cc(C(=O)O)cs1)CCC2 | -3.989
O=C(NCc1cn2c(n1)CN(Cc1ccncc1)CC2)C1CCC1.O=C(O)C(F)(F)F.O=C(O)C(F)(F)F | -6.264
Cc1nnsc1C(=O)NCc1cccnc1N(C)Cc1ccccc1 | -7.662
